# Compound activity (PubChem)
# Dicer processing = inhibitors of Dicer pre-microRNA processing, primary screen, biochemical, cat-ELCCA, chemiluminescence | Endoribonuclease Dicer (Homo sapiens), Q9UPY3 | cat-ELCCA pre-miR-21 Dicer processing; hits give high values | z-score at 25 µM | hit rate 6% among 47,000 | AID 1347074, 2019; in the data active means z-score above about 3, passing the limit was not always enough;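 further: plate controls were vehicle for no effect and no enzyme for full effect; higher signal means more uncleaved substrate so more Dicer inhibition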
# Numbers without * were called inactive. Only a selection was taken, and hits are over-represented in it overall.
SMILES,Dicer processing
O=C(Cc1ccc(Cl)cc1)c1ccc(O)cc1O,4.1*
N#CC1=C(Nc2ccccc2Cl)SC(c2ccncc2)NC1=O (stereo not given),0.01
Cc1c(C#N)c(NC(=O)c2ccc(C(C)(C)C)cc2)n(Cc2cccc(Cl)c2)c1C,-0.12
CCOc1ccc2c(c1)C(C)CC(C)(C)N2C(=O)NC1CCCCC1 (stereo not given),1.6
CCOC(=O)/C(C#N)=C1\CCCc2cc(OC)ccc21,0.05
COc1ccc(S(=O)(=O)Nc2ccc3oc4c(c3c2)C(=O)CCC4)cc1,0.14
COc1ccc(NC(=O)N2CCN(c3ncccn3)CC2)cc1,-1.4
NC(=O)CSc1nc(SCC(N)=O)c2c3c(sc2n1)CCC3,0.62
Clc1ccc2c(c1)CN(Cc1ccccc1)CO2,3.3*
O=C(NNc1cc(Cl)ccc1Cl)c1sccc1Cl,5.2*
O=C(Nc1ccc(-c2nc3c(ccc4ccccc43)o2)cc1)c1ccc([N+](=O)[O-])o1,2.3
COc1cc2nc[nH]c(=O)c2cc1OC,0.22
COc1cccc2c1OC(c1ccccc1)N1N=C(c3ccccc3O)CC21 (stereo not given),1.5
S=C(NNc1ccccc1)Nc1c(Cl)cccc1Cl,-2.6
O=S(=O)(c1ccc2c(c1)Cc1cc(S(=O)(=O)N3CCOCC3)ccc1-2)N1CCOCC1,-0.46
CSCCn1c(-c2ccccc2)cc(C(=O)Nc2ccc(-c3ccccc3)cc2)c1C,-1.9
COCCN1C(=O)C(=O)/C(=C(\O)c2ccc(OC)c(C)c2)C12C(=O)N(C)c1ccccc12 (stereo not given),3.2*
Cc1ccccc1-n1c(N)cc(=O)n(Cc2ccco2)c1=O,1.4
COC(=O)c1sccc1N/N=C(\C#N)S(=O)(=O)c1cccs1,7.2
O=C(Nc1ccc2oc(-c3ccc(Br)cc3)nc2c1)c1cccnc1,0.51
CN(C)/C=C/C(=O)c1cc(F)ccc1O,0.62
CC1=C(C(=O)Nc2ccc(F)cc2F)C(c2ccc3c(c2)OCO3)C2=C(CC(C)(C)CC2=O)N1 (stereo not given),3.1*
CC(=O)Nc1ccc(C)c(N=Cc2ccc(Cl)c(Cl)c2)c1,-2.1
O=C(O)C1=C(C(=O)Nc2ccccc2)SCCS1,-0.77
O=C(O)CCCNS(=O)(=O)c1ccc(Cl)cc1,1.2
SMILES,Dicer processing
CN(C)c1ccc(CNc2nc3ccccc3n2C)cc1,-0.16
Cc1nnc(SCC2=NN(c3nc4ccccc4[nH]3)C(=O)C2)s1,3.2*
Cc1noc(COc2ccccc2)c1C(=O)O,0.71
Fc1ccc(-c2csc(Nc3cccnc3)n2)cc1,2.8
COc1cc2ccccc2cc1C(=O)Nc1nc2ccccc2s1,-0.01
CC1=C(C(=O)OC2CCCC2)C(c2ccc3c(c2)OCO3)C2=C(CC(c3ccccc3)CC2=O)N1 (stereo not given),2.1
CC(C)c1ccc(NC(=S)NN(C)C)cc1,2.9
CC(C1CC1)N(Cc1ccccc1)C(=O)CCC(=O)O (stereo not given),0.7
CN1CCN(C(=O)c2cnn3c(C(F)(F)F)cc(-c4ccco4)nc23)CC1,1.1
Nc1c(C(=O)N/N=C/c2ccc(Cl)cc2)sc(=S)n1-c1ccccc1,1.4
COc1ccc(C2NC(=O)NC2=O)cc1 (stereo not given),1.1
Nc1[nH]c(=S)[nH]c(=O)c1C(c1ccc(Cl)cc1Cl)c1c(N)[nH]c(=S)[nH]c1=O,3.4*
CCc1cccc(C)c1NC(=O)Nc1ccc(S(=O)(=O)Nc2cc(C)on2)cc1,-0.23
O=C(NC1CCSC1=O)c1cccc(C(=O)NC2CCSC2=O)c1 (stereo not given),3*
Cc1cc(C)cc(OCc2nc(-c3ccc(-n4cccc4)cc3)no2)c1,-1.1
CC(C)(C)NC(=O)c1nn2c(c1Br)NC(c1ccccc1)CC2C(F)(F)F (stereo not given),-0.07
Cc1c(C)n(C(=O)CSc2ncccn2)c2ccccc12,1.8
COc1ccc(OC)c(CN2CCN(C3CCCCC3)CC2)c1,3.1*
CCOC(=O)c1c(CN2CCOCC2)oc2ccc(OC)cc12,3.5*
Cc1cccc(Cn2c(C)c(C)c(S(=O)(=O)c3ccccc3)c2N)c1C,-1.4
N#CC1=C2N=C(N)c3ccccc3N2C2=C(C(=O)CC(c3ccccc3)C2)C1c1cccnc1 (stereo not given),1.5
CCOC(=O)c1cc(CC)sc1NC(=O)c1ccccc1F,0.59
O=C(NCc1ccc(S(=O)(=O)Nc2ccccc2Cl)s1)c1ccccc1,-0.52
CC(=O)O/N=C(\N)c1ccc(F)cc1F,-0.17
CCCCN(CCCC)Cc1c(C)[nH]c2ccccc2c1=O,1.6
SMILES,Dicer processing
Cc1ccc(C(=O)/C=C/Sc2ccc(C(F)(F)F)cn2)cc1,1.2
O=C(c1ccco1)N(CCN(C(=O)c1ccco1)c1ccccc1)c1ccccc1,-1.9
COC(=O)Nc1ccc(SC(F)(F)F)cc1,0.55
CCOc1cc(C2c3c(oc4ccc(F)cc4c3=O)C(=O)N2Cc2ccc(F)cc2)ccc1O (stereo not given),0.89
Cc1ccc2c(C)c(C(=O)N(Cc3ccc(N(C)C)cc3)C3CCS(=O)(=O)C3)oc2c1 (stereo not given),5.1*
CCC(CC)c1nc2cc(OC)c(OC)cc2c(=O)o1,0.71
Cc1[nH]cnc1CSCCNC(=O)Nc1cccc(Cl)c1,2.6
O=C(Nc1nc2ccccc2n1CCN1CCCCC1)C1CCCCC1,-4.1
Cc1nc(N2CCN(Cc3ccc4c(c3)OCO4)CC2)[nH]c(=O)c1C,3.2*
O=S(=O)(c1ccccc1)c1csc(S(=O)(=O)N2CCCN(c3c(Cl)cncc3Cl)CC2)c1,-2.2
COc1ccc(OCc2c(C#N)c3ccccc3n2C)cc1,0.02
Cc1ccc(-c2nc(NCCCN(C)C)c3ccccc3n2)cc1,7.8
COc1ccc(Cc2nnc(N)o2)cc1OC,0.68
Nc1ccc(-c2nc3c(ccc4ccccc43)[nH]2)cc1,23*
COc1cc(/C=N/Nc2nc3ccccc3s2)cc(OC)c1OC,3.5*
COc1ccc(/C(O)=C2/C(=O)C(=O)N(CC3CCCO3)C23C(=O)N(C)c2ccccc23)cc1C (stereo not given),2.2
COc1cc(/C=C2\N=C(SC)SC2=O)ccc1OCc1ccccc1,0.38
COCCn1c2c(c(=O)[nH]c1=O)C(c1cccc3ccccc13)C1=C(N2)c2ccccc2C1=O (stereo not given),0.43
COc1ccc(CN2CCC(N3CCCCC3)CC2)cc1OC,0.7
COCCCn1c(-c2ccc(Cl)cc2)cc(-c2cccs2)c1-c1ccccc1,3.3*
C=CCOc1ccc(/C(O)=C2/C(=O)C(=O)N(CCCOC)C23C(=O)N(C)c2ccccc23)cc1C (stereo not given),2.7
c1cc(-c2nc3ccccc3o2)cc(-c2nc3ccccc3o2)c1,2.8
COc1cccc(C=Nc2ccc(S(=O)(=O)/N=C(N)/N=C/c3cccc(OC)c3O)cc2)c1O,-0.79
O=C1c2cccc3cccc(c23)C(=O)N1Nc1ccccc1,0.66
Nc1ccc(-c2nc3ccc(N)cc3o2)cc1,-0.21
CC(C)(C)c1ccc(-c2nnc3n2N=C(c2ccccc2O)CS3)cc1,1.2
